In PubChem BioAssay:
Activity calls are given as the source filed them.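 The calls were made as follows: active = viability increase at or above a cutoff of the median across tested compounds plus 3 SD (cut at about 8.5% in these data, passing the limit was not always enough); inconclusive = some gains above the cutoff, reason not given; inactive = the rest.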

Assay: doxorubicin toxicity protection in MRP-1 cells – H69AR cells, CellTiter-Glo, duplicate, MRP-1 activator project, pilot screen (AID 807);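 also: compound pretreatment 18-22 h then 72 h combined with doxorubicin; 0% = doxorubicin alone and 100% = vehicle without doxorubicin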
Details: H69AR viability with doxorubicin, CellTiter-Glo luminescence; at 10 µM; active compounds read high

Structure (SMILES) | viability increase
CCCCC(=O)NCCc1cc2c(C)ccc(C)c2[nH]c1=O | 0.28% (inactive)
CN1CCN(C2=C(Cl)C(=O)N(c3cccc(Cl)c3)C2=O)CC1 | -1.68% (inactive)
Cc1ccc(Cn2c(=O)c3ccccc3n3c(CCC(=O)O)nnc23)cc1 | -1.33% (inactive)
COc1cc(/C=N/n2cnnc2)ccc1OCC(=O)N1CCOCC1 | -2.75% (inactive)
CCC(C)C(=O)Nc1nc2c(s1)C(=O)CC(C)(C)C2 (stereo not given) | 0.25% (inactive)
O=C(C(Cc1ccccc1)n1cccc1)N1CCCCCC1 (stereo not given) | -2.42% (inactive)
Cc1ccc(NC(=O)c2cc(-c3ccc(C)o3)nc3ccccc23)nc1 | -4.08% (inactive)
Cc1cccc(-n2ncc3c(NCCCn4ccnc4)ncnc32)c1 | -0.65% (inactive)
Cc1ccc(CNC(=O)C2CCCN(S(=O)(=O)c3cnc[nH]3)C2)cc1 (stereo not given) | 0.52% (inactive)
CCCN1CCN(CCCNC(=O)Cn2ncc3c4ccccc4n(C)c3c2=O)CC1 | -1.73% (inactive)
CN(C)c1cc(NC(=O)CN2CCOCC2)c2ccccc2n1 | -1.8% (inactive)
CN(C)S(=O)(=O)c1ccc2c(c1)c(=O)c(C(=O)NCCCN1CCCCCC1)cn2C | -1.28% (inactive)
CC(C)c1ccc(C(O)c2cnc(C(C)C)n2C)cc1 (stereo not given) | 0.64% (inactive)
CCN(CC)C(=O)c1ccc(CS(=O)(=O)c2ccc(OC)cc2)o1 | -1.02% (inactive)
COc1ccc2c(c1)CCc1cc(C(=O)N3CCN(c4ccc(N5CCOCC5)nn4)CC3)sc1-2 | -1.37% (inactive)
COc1ccc(-c2[nH]c(-c3cccc(OC)c3)nc2SCC(=O)NCc2ccco2)cc1 | -4.56% (inactive)
CCSc1nnc(N2C(=O)CC(c3ccsc3)C3=C2CC(C)(C)CC3=O)s1 (stereo not given) | -1.55% (inactive)
CC1=C(C(=O)Nc2cccnc2)C(c2ccc(C(C)C)cc2)n2ncnc2N1 (stereo not given) | -3.03% (inactive)
CCCCN=CC1=C(O)C(C(=O)OC)C(C)(C)CC1=O (stereo not given) | -0.63% (inactive)
O=C1c2ccccc2C(Nc2cccnc2)N1Cc1ccccc1Cl (stereo not given) | -3.57% (inactive)

Structure (SMILES) | viability increase
CC(=O)NC(CCS(C)(=O)=O)C(=O)Nc1cccc(C)c1 (stereo not given) | 0.75% (inactive)
Cc1ccc(N2CCN(S(=O)(=O)N(C)C)CC2)c(C)c1 | 0.57% (inactive)
CCOc1ccc(NC(=O)CCN2CCN(c3ccccc3)CC2)cc1 | -3.89% (inactive)
CCOC(=O)C1=C(C)Nc2nnnn2C1c1ccc(OC)c(Br)c1 (stereo not given) | -2.62% (inactive)
CC(C)c1nnc(NC(=O)Cc2cccs2)s1 | -0.07% (inactive)
Cc1ccnc(NC(=O)C2CCC(CNc3c(N4CCCC4)c(=O)c3=O)CC2)c1 (stereo not given) | -1.61% (inactive)
CCN(CCCNS(=O)(=O)c1ccc2c(c1)oc(=O)n2C)c1cccc(C)c1 | -3.21% (inactive)
O=C(NCC1CCCO1)C1CCN(S(=O)(=O)c2cccc3cccnc23)CC1 (stereo not given) | -1.56% (inactive)
CCn1c(C(=O)N2CCC(C(=O)N3CCN(c4ccccn4)CC3)CC2)cc2sccc21 | -3.83% (inactive)
O=C(O)COc1ccc(S(=O)(=O)NCCc2ccccc2)cc1 | -0.3% (inactive)
CCOC(=O)N1CCN(C(=O)c2ccc(CS(=O)(=O)c3c(Cl)cccc3Cl)o2)CC1 | -2.77% (inactive)
CNC(=O)c1ccsc1NC(=O)c1ccccc1 | -0.77% (inactive)
CSc1nc2ccccc2c(=O)n1N | -1.1% (inactive)
CCN1CCN(C(c2cccs2)C(C)NC(=O)c2ccccc2)CC1 (stereo not given) | -0.71% (inactive)
CC(Sc1nc(-c2ccccc2)cc(C(F)(F)F)n1)C(=O)N1CCCC1 (stereo not given) | -2.25% (inactive)
CCOc1cccc(-c2nnc3n2N=C(c2cc(OC)ccc2OC)CS3)c1 | -3.98% (inactive)
COc1cc(NC(=O)C2CCCN2S(=O)(=O)c2cccc3cccnc23)cc(OC)c1OC (stereo not given) | -5.34% (inactive)
CCOC(=O)c1ccc(-n2c(C)nc3c(cnn3-c3ccccc3C)c2=O)cc1 | -0.28% (inactive)
O=C(Nc1c(C(=O)NCc2ccco2)cnn1-c1ccccc1)c1ccc(F)cc1 | -5.34% (inactive)
O=C(NCCC1=CCCCC1)C1CCN(S(=O)(=O)c2cccc3cccnc23)CC1 | 4.13% (inactive)
